From PubChem BioAssay (NCI)
Values joined by “and” are separate entries in the source; they are usually repeats but may differ in a detail not shown here. Identical values can stand only once. This is part of a sample that, as a whole, favours compounds with a hit. Of some 83,000 tested, about 20% had one in any assay.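 Plates (96-well) were seeded with cells, treated with compound at one concentration, and incubated for 48 hours before percent growth was determined.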 Active and inactive are the calls of the source. Rule for the calls: active = growth percent below 10; inactive = the rest.

test system: HL-60(TB) leukemia; test: NCI-60 one-dose screen, 48 h (100 = growth as untreated, 0 = no growth, -100 = all killed); details: 10 µM unless noted

Compound | growth
COc1ccc(-c2cc(-c3cn(-c4cccc(Cl)c4)nc3-c3ccc(OC)cc3)[nH]c(=S)n2)cc1 | 60.4% (inactive)
Cc1ccc(/C=C/c2c(C(=O)/C=C/c3ccc(C(F)(F)F)cc3)c(C)nc3ccccc23)cc1 | -41.3% (active)
OCCNc1nc(NCCO)nc(Nc2ccc(C3=NN(c4ccc(Cl)cc4)C(c4ccc(Cl)cc4)C3)cc2)n1 (stereo not given) | 46.2% (inactive)
O=C1c2ccccc2-c2c1nc1ccccc1[n+]2[O-] | 101% (inactive)
COc1ccc(C2=Cn3c(CCC(=O)c4nc5ccccc5[nH]4)nnc3SC2)cc1 | 95.6% (inactive)
Cc1cc2c([nH]1)CSc1cc(S(=O)(=O)c3ccccc3)c(=O)[nH]c1-2 | 27.7% [100 µM] (inactive)
CC(=O)OCC(COC(C)=O)(COC(C)=O)COC(C)=O | 104% (inactive)
COc1ccc(/C=N\NC(=O)c2cc(-c3ccc(Br)cc3)n(-c3ccc(S(N)(=O)=O)cc3)n2)cc1 | 33.5% (inactive)
CC1(C)OC(=O)C(=Cc2ccc(C#N)cc2)C(=O)O1 | 93.3% (inactive) and 88.8% (inactive)
CC(CN=Cc1ccccc1O)N=Cc1ccccc1O (stereo not given) | 110% (inactive) and 83% (inactive)
COc1ccc(C(=O)c2cc(C)c(OC)c(C)c2)c(OC)c1N(C(=O)C(Cl)Cl)C(=O)C(Cl)Cl | -32% (active)
CCN1CCN(Cc2cn(CC(=O)Nc3ccc4c(ccn4Cc4ccccc4)c3)nn2)CC1 | 95.5% (inactive)
c1ccc(OCC[P+](c2ccccc2)(c2ccccc2)c2ccccc2)cc1 | -19.4% (active)
CCOC(=O)c1c(C)nc2c(c1N)CC(=O)N2Cc1cc(F)cc(Cl)c1 | 79.1% (inactive)
CCCCCCCCn1ccc2cc(NC(=O)Cn3cc(CN4CCCCC4)nn3)ccc21 | -18.7% (active)
COc1cc(NS(C)(=O)=O)ccc1Nc1c2ccccc2nc2c(C)cccc12 | -29.5% (active) and -20.2% (active)
CCCNc1ccc(C2=NCCCN2)cc1 | 95.5% (inactive)
CNCc1cccc2c1OCCOCCOCCN(CCN1CCOCC1)S(=O)(=O)c1ccc(cc1)-c1cnc(N)c(n1)C(=O)N2 | -23.5% (active)
CN[C@@]12CC3(C=CC(=O)C=C3)O[C@]1(Cc1ccc(OC)cc1)N(C)C(=O)N2 | 0.452% (active)
Cc1nnc(NS(=O)(=O)c2ccc(N=Nc3ccc(N)nc3N)cc2)s1 | 98.4% (inactive) and 98.2% (inactive)

Compound | growth
CCN1CCN(Cc2ccc(NC(=O)Nc3ccc(-n4ccc5c(NC(=O)c6ccccc6)nccc54)cc3)cc2C(F)(F)F)CC1 | 35.8% (inactive)
CCCc1ccnc(NS(=O)(=O)c2ccc(N)cc2)n1 | 24.7% (inactive)
O=C(Nc1ccc(C(=O)O)c(O)c1)c1ccccc1 | 99% (inactive) and 105% (inactive)
O=C(Cc1ccccc1[N+](=O)[O-])c1ccc2c(c1)OCO2 | 99.7% (inactive)
O=Nc1c(O)ccc2ccccc12 | -26.3% (active) and 74% (inactive)
COc1ccccc1C1OC2=Nc3cc(C)c(C)cc3NC2C1=O (stereo not given) | 102% (inactive)
CC(C)N(Cc1ccc(CN(C(=O)CCl)C(C)C)cc1)C(=O)CCl | -46% (active)
O=[N+]([O-])c1cccc(-c2nc3cc4nc5ccccc5[nH]c4cc3n2)c1 | 91.5% (inactive)
CNC(=O)c1ccc(Nc2ncc(C(F)(F)F)c(NCc3nccnc3N(C)S(C)(=O)=O)n2)cc1 | -32.1% (active)
O=C(c1ccc(-c2nc(CSc3nc4ccccc4s3)no2)cc1)N1CCSCC1 | 27% (inactive)
CCN(CC)CCOc1ccc(/C=N/Nc2nc3c([nH]2)c(=O)n(C)c(=O)n3C)cc1 | 97.3% (inactive) and 115% (inactive)
O=C(C(=Cc1ccccc1)C(=O)c1ccccc1)c1ccccc1 | 13% (inactive) and 110% (inactive)
O=C(/C=C/c1c(-c2ccccc2)[nH]c2ccccc12)S(=O)(=O)c1ccccc1 | -22.1% (active)
COc1cc(-c2csc(NC(=O)Nc3ccc(Cl)cc3Cl)n2)cc(OC)c1OC | 17% (inactive)
N#Cc1c(-c2ccccc2)nc(SCC2CO2)nc1N1CCOCC1 (stereo not given) | 63.7% (inactive)
CCc1onc(-c2ccc(OC)cc2)c1-c1ccccc1OCCN(CC)CC | 82.6% (inactive)
CN(C)C(=S)Sc1ccc([N+](=O)[O-])cc1[N+](=O)[O-] | -5.16% (active)
O=C(N/N=C/c1cccc2ccccc12)C1CC1 | 71.3% (inactive) and 95.7% (inactive)
COc1ccccc1NC(=O)OCC#CCOC(=O)Nc1ccccc1OC | 85.4% (inactive) and 64.8% (inactive)
CC(C)c1ccc(NC(=O)Nc2ccc(NC(=O)CCCC(=O)NOCc3ccccc3)cc2)cc1 | 17.9% (inactive)
